Reference: PubChem BioAssay (EPA / NIEHS)
Results filed as inconclusive are left out. Activity calls are given as the source filed them. The calls were made as follows: active = hit-call score of the fitted dose curve at least 0.9, where 1 is the maximum; inconclusive = response in the unintended direction; inactive = score below 0.9.

Test: TOX21_p53_BLA_p5_viability: Viability Assessment in the Tox21 HCT-116 p53 Agonism Beta-lactamase Assay, Phase 5 (AID 2283600)
Description: TOX21_p53_BLA_p5 is a cell-based, single-readout assay that uses HCT116, a human intestinal cell line, […] in a 1536-well plate.TOX21_p53_BLA_p5_viability is an assay readout measuring cellular ATP content and detected with CellTiter-Glo Luciferase-coupled ATP quantitation.TOX21_p53_BLA_p5_viability used a type of viability reporter where loss-of-signal activity can be used to understand changes in the cell viability. Furthermore, this assay endpoint can be referred to as a secondary readout, because this assay has produced multiple assay endpoints where this one serves a viability function. To generalize the intended target to other relatable targets, this assay endpoint is annotated to the cell cycle intended target family, where the subfamily is cytotoxicity.
Thawing Method: Place 14 mL of pre-warmed thaw medium into a 15 mL of conical tub. Remove the vial of cells to be thawed from liquid nitrogen and thaw rapidly by placing at 37C in a water bath with gentle agitation for 1-2 minutes. Decontaminate the vial by wiping with 70% ethanol before opening in a biological safety cabinet. Transfer the vial contents drop-wise into 14 mL of thaw medium in a sterile 15-mL conical tub. Centrifuge cells at 900 rpm for 4 minutes and resuspend in thaw medium. Transfer contents to the T75 tissue culture flask containing Thaw Medium and place flask in a humidified 37C/5% CO2 incubator. Switch to growth medium at first passage.Propagation Method: Aspirate medium, rinse once in DPBS, add 0.25% Trypsin/EDTA and swirl to coat the cell evenly. Add an equal volume of Growth Medium to inactivate Trypsin after 2-3 minutes incubation at 37C. Centrifuge cells at 900 rpm for 4 minutes and resuspend in growth medium. Cell should be passage or fed at least twice a week.Assay Protocol: Harvest cells from culture in growth medium and resuspend in assay medium. 2.2 Dispense 4000 cells/5 uL/well into 1536-well black/clear bottom plates using a Multidrop dispenser. After the cells were incubated at 37C for 5 hours, 23 nL of compounds dissolved in DMSO were transferred to the assay plate by a PinTool resulting in a 217-fold dilution. Incubate the plates for 16 hours at 37C, 5% CO2. Add 1 uL of 6X LiveBLAzer FRET B/G (CCF4-AM) Substrate Mixture to each well using a BioRAPTR dispenser and incubate the plates at room temperature for 2 hours. Measure fluorescence intensity at 460 and 530 nm emission and 405 nm excitation by an Envision detector. Data is expressed as the ratio of 460nm/530nm emissions. Add 4 uL of Cell-titer Glo to each well using BioRAPTR and incubate the plates at room temperature for […]. For cell viability readout that measures cytotoxicity, 4 ul/well of CellTiter-Glo reagent was added into the assay plates using a Flying Reagent Dispenser. After 30 min incubation at room temperature, the luminescence intensity in the plates was measured using a ViewLux plate reader.

SMILES	outcome
CC(Cc1cccc(C(F)(F)F)c1)NCCOC(=O)c1ccccc1 (stereo not given)	inactive
N=C(N)c1ccccc1	inactive
COc1ccc(-c2nc3ccc(C4=NNC(=O)CC4C)cc3[nH]2)cc1 (stereo not given)	inactive
CC(=O)N[C@@H](Cc1ccc(O)cc1)C(=O)O	inactive
O=C(OC1C[C@@H]2CC3C[C@H](C1)N2CC3=O)c1c[nH]c2ccccc12 (stereo not given in full)	inactive
CC(C)NCC(O)COc1ccc(CCOCC2CC2)cc1 (stereo not given)	inactive
CCCCOC(=O)CCS	inactive
COC(=O)c1cc(C(=O)OC)cc(S(=O)(=O)O)c1	inactive
CC1=C(/C=C/C(C)=C/C=C/C(C)=C/C=C/C=C(C)/C=C/C=C(C)/C=C/C2=C(C)C(=O)CCC2(C)C)C(C)(C)CCC1=O	inactive
Cc1cc(O)ccc1O	inactive
C1CCc2nnnn2CC1	inactive
N=C(N)c1ccc(C=Cc2ccc(C(=N)N)cc2O)cc1	inactive
CCCCCCCC/C=C\CCCCCCCC(=O)OCCOC(=O)CCCCCCC/C=C\CCCCCCCC	inactive
Cc1cc(N)no1	inactive
O=C(Oc1ccccc1C(=O)O)c1ccccc1O	inactive
O=CC1CC=CCC1 (stereo not given)	inactive
CC(C)(C)NCC(O)COc1cccc2c1C[C@H](O)[C@H](O)C2 (stereo not given in full)	inactive
CCC(=O)OC(OP(=O)(CCCCc1ccccc1)CC(=O)N1C[C@H](C2CCCCC2)C[C@H]1C(=O)O)C(C)C (stereo not given in full)	inactive
O[C@@H]1CO[C@H]2[C@@H]1OC[C@@H]2O	inactive
C[Se]CC[C@H](N)C(=O)O	inactive

SMILES	outcome
CC(C)N=C=NC(C)C	inactive
Cc1cc(O)c(Cl)cc1C	inactive
N[C@@H](CSCCCO)C(=O)O	inactive
CCOC(=O)Nc1ccc2c(c1)N(C(=O)CN(C)C)c1ccccc1CC2	inactive
c1ccc2c(CCC3CCNCC3)c[nH]c2c1	inactive
CC(=O)Nc1ncc([N+](=O)[O-])s1	inactive
CCN(CC)C(=O)[C@]1(c2ccccc2)C[C@@H]1CN	inactive
NS(=O)(=O)c1ccc(C(=O)O)cc1	inactive
CC1(C)S[C@@H]2[C@H](NC(=O)[C@@H](NC(=O)N3CCNC3=O)c3ccccc3)C(=O)N2[C@H]1C(=O)O	inactive
CCCOC(C)=O	inactive
CCCCC(CC)COC(=O)CC#N (stereo not given)	inactive
O=C(CO)[C@@H](O)[C@H](O)[C@@H](O)CO	inactive
CCCC(C)C	inactive
Cc1ccccc1N=Nc1ccc(N=Nc2c(O)ccc3ccccc23)c(C)c1	inactive
CCC1NC(=O)c2cc(S(N)(=O)=O)c(Cl)cc2N1 (stereo not given)	inactive
Cc1ccc(N)nc1	inactive
NCc1ccc(S(N)(=O)=O)cc1	inactive
CCCN(CCC)C(=O)C(CCC(=O)O)NC(=O)c1ccccc1 (stereo not given)	inactive
CC(C)S	inactive
CCN(CCCc1ccccc1)CCCc1ccccc1	inactive
